From PubChem BioAssay
In the library only some 4.6% were active in any assay of this set; here they are far more common.
NLRP3 yeast inh = inhibitors of NALP3 inflammasome in yeast. Yeast reconstituted NLRP3/ASC/caspase-1, beta-gal luminescence, 24 h. 330,000 tested, 0.39% active. inhibition, % at 10 µM;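 active = inhibition of 50% or more; inactive = inhibition below 50%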;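 also: plate controls were induced DMSO wells for no effect and uninduced yeast grown without galactose for full effect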
tim23-1 inh = growth inhibitors of tim23-1 mutant yeast; S. cerevisiae tim23-1 growth, BacTiter-Glo luminescence, 24 h; inhibition, % at 20 µM; 330,000 tested, 1.3% active;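 active = growth inhibition of the mutant yeast at or above 50%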;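 also: temperature-sensitive mutant grown at 25 °C; plate controls were DMSO-treated mutant yeast for no effect and medium wells lacking yeast for full effect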
tim10-1 inh = inhibits growth of tim10-1 mutant yeast; AID 463190; 330,000 tested, 2.2% active; inhibition, % at 20 µM; S. cerevisiae tim10-1 ts strain growth, BacTiter-Glo, 24 h;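 active = inhibition of at least 40%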;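 also: mutant grown at 25 °C; 0% = DMSO wells with yeast and 100% = wells holding no yeast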
TIM10 inh = TIM10 yeast growth inhibition; S. cerevisiae TIM10 strain growth, BacTiter-Glo luminescence, 24 h; inhibition, % at 10 µM; 330,000 tested, 1.4% active; AID 463195;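 active = inhibition of 40% or more at the single tested concentration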;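 also: wild-type TIM10 isogenic control strain grown at permissive 25 °C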
SKKanGAS inh = inhibitors of SKKanGAS S. pyogenes growth in kanamycin (SK-promoter or general growth effect); BacTiter-Glo, 6 h; 300,000 tested, 1.3% active; inhibition, % at 7.5 µM;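 active = mean replicate score, as percent of positive control median, at least 50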;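 also: strain carries kanamycin resistance gene driven by streptokinase promoter and grows in 40 µg/ml kanamycin; loss of luminescence reflects streptokinase promoter inhibition or plain growth inhibition; 0% = median of DMSO wells and 100% = positive control at its reference dose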
tim10-1 conf = tim10-1 yeast growth inhibition, confirmed; shares compounds with tim10-1 inh; S. cerevisiae tim10-1 ts strain growth, BacTiter-Glo, 24 h; inhibition, % at 20 µM; 7,400 tested, 56% active; AID 463213;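 active = inhibition of yeast growth at or above a set limit in either of two repeat tests at 20 µM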;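 also: tim10-1 mutant grown at permissive 25 °C to find synthetic lethal compounds; 0% = DMSO yeast wells and 100% = medium wells without yeast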
TIM10 conf = TIM10 yeast growth inhibition, confirmed; shares compounds with TIM10 inh; S. cerevisiae tim10 strain growth, BacTiter-Glo luminescence, 24 h; inhibition, % at 10 µM; 4,600 tested, 63% active;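 active = inhibition of yeast growth at or above a set limit in either of two replicates at 10 µM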;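 also: this counterscreen used the strain with wild-type TIM10; 0% = yeast with DMSO and 100% = medium wells lacking yeast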
The depositor's hits bear a star; / = no result given.

SMILES | NLRP3 yeast inh | tim23-1 inh | tim10-1 inh | TIM10 inh | SKKanGAS inh | tim10-1 conf | others
CN(C)c1ccc(/C=N/Nc2nncc3ccccc23)cc1 | / | / | / | / | 10 | /
CCOC(=O)C(C(=O)OCC)c1cc(Br)c2noc3c2c1C(=O)c1ccccc1-3 | 17 | 46 | 42* | 44* | 91* | 39* | TIM10 conf=27
CC(NC(=O)c1cc(F)c(F)c(F)c1F)c1ccc(-n2ccnc2)cc1 (configuration not stated) | 11 | -8 | -2 | -18 | -1 | /
COc1cccc(N2C(C(C)=O)=NN(c3ccccc3)C2c2ccc(N3CCOCC3)cc2)c1 (configuration not stated) | 7 | 30 | 48* | 42* | 10 | 32* | TIM10 conf=-10
O=S(=O)(NCCSc1ccc(Cl)cc1)c1ccc(F)cc1 | 24 | 31 | 44* | 41* | 4 | 35* | TIM10 conf=12
COc1cccc(N2CCN(CC(=O)Nc3nc4c(s3)CC(C)CC4)CC2)c1 (configuration not stated) | 8 | 37 | 40* | 40* | 4 | 20 | TIM10 conf=29
O=C(O)c1cccc(NS(=O)(=O)c2ccc(C3CCCCC3)cc2)c1 | 16 | 3 | -4 | 14 | 9 | /
CN(C)c1ccc(NC2=C(Cl)C(=O)c3ccccc3C2=O)cc1 | 16 | 44 | 62* | 68* | / | 63* | TIM10 conf=60*
O=C1c2cccc3c([N+](=O)[O-])ccc(c23)C(=O)N1c1nccs1 | -1 | 38 | 84* | 69* | 4 | 73* | TIM10 conf=96*
COc1c(S(=O)(=O)n2nc(C)cc2C)ccc(Cl)c1Cl | -8 | 38 | 49* | 44* | 11 | 44* | TIM10 conf=42*
Cc1cccc(NC(=S)NNC(=O)c2cc3c(s2)CCC(C)C3)c1C (configuration not stated) | -5 | 30 | 59* | 51* | -6 | 39* | TIM10 conf=32*
COc1ccc(-c2nnc(C)c3nocc23)cc1 | 13 | 3 | 4 | 1 | 2 | /
COC(=O)/C(=C\c1ccc([N+](=O)[O-])o1)NC(=O)c1ccccc1 | -6 | 6 | 45* | 44* | 3 | 40* | TIM10 conf=32*
Cc1ccnc(N2CCC(C(=O)Nc3cccc(C(F)(F)F)c3)CC2)n1 | 13 | 47 | 52* | 42* | 5 | 48* | TIM10 conf=30*
CCOc1cc(N2CCOCC2)c(OCC)cc1NS(=O)(=O)c1cc(NC(C)=O)ccc1OC | 15 | 0 | -10 | 16 | 2 | /
c1csc(-c2nc3c4ccccc4c4ccccc4c3[nH]2)c1 | 17 | 32 | 41* | 58* | 41 | 21 | TIM10 conf=29
O=C(Nc1ncc2c(n1)-c1ccccc1CC2)c1cccc(Cl)c1 | -5 | 40 | 49* | 44* | -14 | 43* | TIM10 conf=23
O=S1(=O)CC=C(CSC(=S)NC2CCS(=O)(=O)C2)C1 (configuration not stated) | 11 | -9 | 4 | 26 | / | /
Cc1ccc2nc3n(c(=O)c2c1)-c1ccc(Cl)cc1C(=O)NC3CC(C)C (configuration not stated) | 6 | 24 | 16 | 8 | / | /
O=C(N/N=C/c1ccc(OC(=O)c2cccs2)cc1)c1ccccn1 | 11 | 2 | -15 | -3 | 7 | /
CS(=O)(=O)N(CC(=O)Nc1cccc(F)c1)Cc1ccccc1 | 4 | 7 | 49* | -12 | -4 | 5
O=c1c(Cl)c(N/N=C/c2ccc(Cl)cc2)cnn1-c1ccccc1 | 28 | 15 | 47* | 46* | 23 | 26 | TIM10 conf=9
Cc1nonc1C(=O)N/N=C/c1ccc(O)cc1O | 6 | 36 | 46* | 23 | 29 | 22
Cc1noc(/C=C/c2ccccc2F)c1S(=O)(=O)N1CCC(C(=O)N2CCN(C)CC2)CC1 | 16 | 34 | 40* | 8 | -4 | 16
Cc1ccc(C(C)NC(=O)C2CCCC2)c(C)c1 (configuration not stated) | 7 | 5 | 4 | -10 | 3 | /
SMILES | NLRP3 yeast inh | tim23-1 inh | tim10-1 inh | TIM10 inh | SKKanGAS inh | tim10-1 conf | others
O=c1oc2ccccc2cc1-c1nc(-c2ccccc2)no1 | 49 | -8 | -1 | 6 | -2 | /
Cc1cccc(N=Nc2c(N)n[nH]c2-c2ccc(Cl)cc2)c1 | 21 | 8 | 52* | 56* | 13 | 26 | TIM10 conf=13
CCN(CC(=O)Nc1ccc2c(c1)OCCO2)C(=O)CCc1ccccc1Cl | 10 | 36 | 21 | 12 | / | /
Cc1ccc2ccccc2c1COC(=O)c1nonc1N | -9 | 26 | 43* | 50* | -8 | 43* | TIM10 conf=50*
CC(CCc1ccccc1)NC(=O)N1CCOCC1 (configuration not stated) | 4 | 2 | 9 | -2 | -4 | /
CC(=O)Oc1ccc(N2C(=O)C3C(C2=O)C2(C)C=CC3(C)O2)cc1 (configuration not stated) | -12 | 2 | 56* | 83* | / | 93* | TIM10 conf=87*
O=C(Nc1nc(-c2ccccc2)cs1)c1ccc(Br)o1 | -40 | 50 | 41* | 41* | 17 | 48* | TIM10 conf=50*
CCOC(=O)N1CCN(S(=O)(=O)c2ccc(C(=O)Nc3nnc(C4CC4)o3)cc2)CC1 | -12 | -4 | -1 | -9 | 3 | /
COc1cccc2oc(-c3ccco3)cc(=O)c12 | 1 | 41 | 45* | 47* | 9 | 26 | TIM10 conf=40*
CCOc1ccc(-n2ccnc(SCC(=O)Nc3cccc(OC)c3)c2=O)cc1 | 20 | 20 | 13 | 16 | 11 | /
O=C(Nc1cc2c(cc1C(=O)O)OCCCO2)c1ccc(F)cc1F | 26 | 2 | -8 | 8 | -3 | /
O=c1[nH]c(N/N=C/c2ccccc2)nc2ccccc12 | 25 | 39 | 44* | 41* | -3 | 38* | TIM10 conf=11
COCCCn1c(=O)c2ccccc2n(Cc2ccccc2C)c1=O | -33 | 12 | 11 | 16 | 1 | /
CCOC(=O)c1ccc(NC(=O)CC2C(=O)OCCN2CC)cc1 (configuration not stated) | 13 | 37 | 68* | 44* | 0 | 59* | TIM10 conf=58*
CCOc1ccc(NC(=O)c2ccncc2)cc1 | 9 | 1 | 12 | 5 | -12 | /
CSc1sccc1/C=C(/C#N)C(=O)c1ccco1 | -18 | 44 | 19 | 11 | -7 | /
O=C(Cc1ccc(S(=O)(=O)N2CCOCC2)s1)Nc1ccc2c(c1)CCC2 | -4 | 27 | 41* | 31 | -9 | 17
Cc1[nH]c(C)c(S(=O)(=O)NCc2ccc(Cl)cc2)c1C(=O)N1CCCC1 | 6 | 7 | 1 | 17 | -1 | /
CC1CCN(C(=S)c2cn(Cc3ccccc3F)c3ccccc23)CC1 | 9 | 22 | 43* | 42* | 19 | 32* | TIM10 conf=23
Cc1ccc(N2CC(NC(=O)C(=O)c3c(C)[nH]c4ccccc34)CC2=O)cc1C (configuration not stated) | 0 | -12 | 6 | -4 | -3 | /
Fc1ccc(-c2ccnc3nc(N4CCN(c5ccccc5)CC4)nn23)cc1 | 4 | 41 | 33 | 23 | -2 | /
CCOc1ccc(NC(=S)N(Cc2ccc(N(C)C)cc2)Cc2ccco2)cc1 | 9 | 38 | 52* | 46* | 7 | 43* | TIM10 conf=36*
